The values that follow come from PubChem BioAssay (NCI).

Experiment in all cases: NCI-60 one-dose screen, 48 h (100 = growth as untreated, 0 = no growth, -100 = all killed)
One test relates to HCT-15 colon. Particulars: 10 µM unless noted.
The subject of another test is HT29 colon. Particulars: 10 µM unless noted.
Another test deals with SNB-75 CNS. Particulars: 10 µM unless noted.
The next test has as its system SNB-19 CNS. Particulars: 10 µM unless noted.
The next test relates to U251 CNS. Particulars: 10 µM unless noted.
The test system of a further test is SK-MEL-5 melanoma. Particulars: 10 µM unless noted.
Another test has as its system UACC-62 melanoma. Particulars: 10 µM unless noted.
A further test deals with LOX IMVI melanoma. Particulars: 10 µM unless noted.
In a further test the test system is SK-MEL-28 melanoma. Particulars: 10 µM unless noted.
Another test deals with SK-MEL-2 melanoma. Particulars: 10 µM unless noted.
A further test concerns EKVX NSCLC. Particulars: 10 µM unless noted.
The test system of the next test is SN12C renal. Particulars: 10 µM unless noted.
Another test deals with UO-31 renal. Particulars: 10 µM unless noted.
The test system of a further test is ACHN renal. Particulars: 10 µM unless noted.
The next test deals with CAKI-1 renal. Particulars: 10 µM.
For the next test, the system named is CCRF-CEM leukemia. Particulars: 10 µM unless noted.
In another test the test system is MOLT-4 leukemia. Particulars: 10 µM unless noted.
For the next test, the system named is TK-10 renal. Particulars: 10 µM unless noted.
The subject of the next test is PC-3 prostate. Particulars: 10 µM unless noted.
A further test relates to A498 renal. Particulars: 10 µM unless noted.

Molecules are shown by their SMILES. Compounds without any hit were thinned out: in the full panel of roughly 83,000, 20% have a hit.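 Interpretation: 100, growth as untreated; towards 0, rising growth inhibition; 0, no net growth; 0 to -100, cell death. Compounds scoring below 10 were considered active.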 A number with no mark means an inactive call. The source made the active and inactive calls.

On to `NS(=O)(=O)Oc1ccc2nc(Nc3ccc(F)c(F)c3)ccc2c1`, for which the growth in the test on HCT-15 colon is 69.6%; with HT29 colon, 97.3%; in the test on SNB-75 CNS, 81.3%; with SNB-19 CNS, 102%; in the test with U251 CNS, 91.9%; in the test with SK-MEL-5 melanoma, 98.7%. The growth was 85.5% with UACC-62 melanoma; 85.3% in the test with LOX IMVI melanoma; 98.5% with SK-MEL-28 melanoma; 116% in the test with SK-MEL-2 melanoma; 93.4% in the test on EKVX NSCLC; 88% in the test on SN12C renal. Further, the growth in the test with UO-31 renal was 73.3%; in the test on ACHN renal it was 85.8%; in the test on CAKI-1 renal, 76.7%; with CCRF-CEM leukemia, 67.8%; with MOLT-4 leukemia, 67%.

Take `COc1ccc([C@@H]2[C@@H](O)C(=O)N2c2cc(OC)c(OC)c(OC)c2)cc1Cl`: the growth in the test on HCT-15 colon was 10.5%; in the test with HT29 colon, 12.8%; in the test on SNB-75 CNS it was 53.4%; in the test with SNB-19 CNS, 30%; in the test on U251 CNS it was 1.75% (active); in the test on SK-MEL-5 melanoma, 0.0843% (active). The growth in the test with UACC-62 melanoma was 26.1%; in the test with LOX IMVI melanoma, 18.5%; in the test on SK-MEL-28 melanoma it was 64.2%; in the test with EKVX NSCLC it was 52.4%; in the test on SN12C renal it was 25.6%; with UO-31 renal, 31.8%. Further, the growth in the test with TK-10 renal was 89.4%; with ACHN renal it was 27.9%; in the test on CAKI-1 renal, 30.6%; in the test on CCRF-CEM leukemia it was 19.6%.

Take `C=C(C)C(=O)O[C@H]1C[C@@]2(C)OC(=CC2=O)/C(CO)=C\[C@H]2OC(=O)C(=C)[C@H]12`: the growth in the test with HCT-15 colon is -19.5% (active); in the test on HT29 colon, -12.2% (active); in the test with SNB-75 CNS, -0.788% (active); in the test on SNB-19 CNS it was 42.2%; with U251 CNS, -17.7% (active); with PC-3 prostate it was -3.05% (active). Also, the growth with LOX IMVI melanoma was -94.1% (active); in the test with SK-MEL-2 melanoma, -23.7% (active); in the test on EKVX NSCLC it was -5.67% (active); in the test on UO-31 renal, -90.1% (active); in the test on TK-10 renal it was -88.1% (active); with ACHN renal it was -42.1% (active). Moreover, the growth was -75.1% (active) with CAKI-1 renal, -3.55% (active) in the test with A498 renal, -44% (active) in the test on CCRF-CEM leukemia and -28% (active) in the test with MOLT-4 leukemia.

Take `CCc1ccc(NC(=O)N[C@@H](Cc2cccc(F)c2)C(=O)N[C@@H]2C(=O)N3CCC[C@H]3C(=O)N3CCCC[C@H]3C(=O)N[C@@H](CO)C(=O)N3C[C@H](C)C[C@H]3C(=O)O[C@H]2C)c(F)c1`: the growth in the test with HCT-15 colon is 15.1%; in the test with HT29 colon, 36.1%; in the test with SNB-75 CNS it was 26.4%; in the test on SNB-19 CNS, 28.1%; in the test on U251 CNS, 30.9%; in the test with SK-MEL-5 melanoma, 0.508% (active). For the same compound, the growth in the test on UACC-62 melanoma is 27.2%; in the test on LOX IMVI melanoma it was 24.9%; with SK-MEL-28 melanoma it was 44.6%; with EKVX NSCLC, 34%; in the test on SN12C renal it was 20.3%; with UO-31 renal it was 29.4%. Further, the growth in the test on TK-10 renal was 61.1%; in the test on ACHN renal, 32.2%; in the test with CAKI-1 renal it was 17.5%; in the test on CCRF-CEM leukemia, 37.7%; in the test with MOLT-4 leukemia it was 39.3%.

On to `O=C(Nc1cc(Cl)cc(Cl)c1)Nc1ccc2oc(=O)ccc2c1`, for which the growth in the test with HCT-15 colon was 8.08% (active); in the test with HT29 colon, 16.2%; in the test on SNB-75 CNS, 39.3%; in the test with SNB-19 CNS, 13.3%; with U251 CNS, 6.21% (active); with PC-3 prostate, 1.84% (active). Further, the growth in the test with SK-MEL-5 melanoma is 29.6%; in the test with LOX IMVI melanoma, 14.8%; in the test with SK-MEL-28 melanoma, 9.09% (active); in the test with EKVX NSCLC, 17%; with SN12C renal it was 4.07% (active); in the test on UO-31 renal it was 3.75% (active). The growth is 18.6% in the test on TK-10 renal; 4.26% (active) with ACHN renal; 7.57% (active) in the test on CAKI-1 renal; -8.24% (active) in the test on A498 renal; 24.9% in the test on CCRF-CEM leukemia; 12.4% in the test with MOLT-4 leukemia.

For `C/C(=C(/c1ccc(O)cc1)c1ccc(OCCN2CCCC2)cc1)c1ccc(Cl)cc1`, the growth is -19.1% (active) with HCT-15 colon; -52.3% (active) in the test on HT29 colon; 62.5% in the test on SNB-75 CNS; 49.1% in the test with SNB-19 CNS; 20.3% with U251 CNS; 46.9% in the test with PC-3 prostate. The growth in the test on SK-MEL-5 melanoma is 54.3%; with LOX IMVI melanoma, -19.2% (active); with SK-MEL-28 melanoma, -70% (active); in the test with EKVX NSCLC, 57.4%; with SN12C renal, 66%; in the test on UO-31 renal, 53.8%. Also, the growth was 84.5% in the test with TK-10 renal; 33.7% with ACHN renal; 41.9% in the test on CAKI-1 renal; 56.5% with A498 renal; 43.6% in the test on CCRF-CEM leukemia.

With `CC(C)Sc1nc(NC2CC2)c(C#N)c(-c2ccccc2)n1`, the growth in the test on HCT-15 colon is 92.4%; in the test on HT29 colon, 91.1%; with SNB-75 CNS, 34.7%; with SNB-19 CNS, 90%; with U251 CNS, 85.1%; in the test on SK-MEL-5 melanoma it was 100%. The growth with UACC-62 melanoma was 87.6%; with LOX IMVI melanoma, 67.9%; with SK-MEL-28 melanoma it was 98.7%; with SK-MEL-2 melanoma, 124%; with EKVX NSCLC, 101%; with SN12C renal, 57.8%. Moreover, the growth was 48.5% in the test with UO-31 renal; 123% in the test with TK-10 renal; 29.1% in the test with ACHN renal; 68% in the test with CAKI-1 renal; 64.5% with A498 renal; 85.1% in the test with CCRF-CEM leukemia. For the same compound, the growth in the test with MOLT-4 leukemia is 92.6%.
